The values that follow come from paper PMC7819943, “Rice protein-binding microarrays: a tool to detect cis-acting elements near promoter regions in rice”.

Over roughly 35,000 sequences, “fluorescence intensity (a.u.)” has its median near 10,000; the highest 2% begin near 52,000. The list comes from a sample in which the highest values are over-represented; it also holds similar and randomly drawn sequences.

The assay has as its target T1, OsWOX13 (Oryza sativa, UniProt Q5QMM3 1-267).
T1 sequence: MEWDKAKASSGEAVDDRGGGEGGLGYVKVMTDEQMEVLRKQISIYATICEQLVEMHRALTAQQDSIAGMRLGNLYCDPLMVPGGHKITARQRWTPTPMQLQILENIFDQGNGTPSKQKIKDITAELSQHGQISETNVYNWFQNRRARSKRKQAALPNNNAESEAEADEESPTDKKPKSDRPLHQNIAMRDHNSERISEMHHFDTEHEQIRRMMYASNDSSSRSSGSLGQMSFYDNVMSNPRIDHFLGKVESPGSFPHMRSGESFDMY
Nature of the assay: protein-binding microarray (RPBM); PBS, 2% BSA, 51.3 ng/ul salmon testes DNA, 50 uM zinc acetate, 200 nM TF, 25 C, 1 h; high values mean tight binding. Particulars: protein: recombinant; tags: N-terminal polyhistidine and DsRed monomer fusion (pET32a); label: CyDye5-dUTP incorporated in the synthesized complementary strand; 3' TTTTT single-stranded linker to array surface; dsDNA, one strand shown. The method, boiled down: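 The binding signal for each feature is its fluorescence intensity in arbitrary units. An Axon 4000B scanner was used to read a custom Agilent array that had been made double-stranded with Cy5-dUTP primer extension, blocked with 2% BSA, incubated at 25 °C for 1 h with 200 nM protein in PBS, 2% BSA, salmon testes DNA and 50 µM zinc acetate, and washed. The protein was an N-terminal polyhistidine–DsRed transcription factor fusion from E. coli BL21-CodonPlus, purified on Ni–NTA.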
Turning to “CCTTTTAATTGAAAAGCTCCTTATTGGCTTCCCACCTAAGCGGAGTCACCTAGTGCAG”, the binding signal is 46900 fluorescence intensity (a.u.).
Under “CAGCCCTTAATTGAATTTGGCCCAGCTAGTTCCCGGGCCCCGGAGTCACCTAGTGCAG” stands 30600 fluorescence intensity (a.u.).
Then “AGTTTTCTGTTCAATGATTTGGTTGAATCAAATTGTTCCTCGGAGTCACCTAGTGCAG”, with 4400 fluorescence intensity (a.u.); and “GTATTGTGATTTGTGAATCAGTGAATATGTGAATGTGATTCGGAGTCACCTAGTGCAG”, with 13200 fluorescence intensity (a.u.); and “GACTGGGAGGATGAGGGGTGGGTGGGTGTGGCTGCTTCTGCGGAGTCACCTAGTGCAG”, with 4110 fluorescence intensity (a.u.).
For “CGATCTAATTGTGAATCCTCTACCCTAGAGGACCTCCTATCGGAGTCACCTAGTGCAG”, the binding signal was 4020 fluorescence intensity (a.u.).
With “AGTTTTAGCCTAAATTGGGTAAATTATATTTTAACCGTAACGGAGTCACCTAGTGCAG”, the binding signal was 11600 fluorescence intensity (a.u.).
Then “TCAGTAACATTATTGGTTAAATTTTAAATTTTGAATAGGCCGGAGTCACCTAGTGCAG”, with 5870 fluorescence intensity (a.u.); and “AATTGTTTGATTGAAATTAATGTACTCTTGAATGGATAAACGGAGTCACCTAGTGCAG”, with 32600 fluorescence intensity (a.u.).
Regarding “GCTGACTAATTATGTAACAGGGGTCAAACAAGTAGGTGGACGGAGTCACCTAGTGCAG”, the binding signal is 20400 fluorescence intensity (a.u.).
With “GGTAGAAATAAGGATTGATTGAGATTCACCTACCTTTTCTCGGAGTCACCTAGTGCAG”, the binding signal is 37500 fluorescence intensity (a.u.).
Under “TCCACCGCGACATGTGATTGGAGGTAAGAGCATGTGAACCCGGAGTCACCTAGTGCAG” stands 5650 fluorescence intensity (a.u.).
As to “GCAGAAATGATTGCACTTCAATTATTGAGTAAAACAGATTCGGAGTCACCTAGTGCAG”, the binding signal is 30000 fluorescence intensity (a.u.).
Under “AAATGTGATTTTGTAATTTCCCCTTTGAATTTTCATCAAACGGAGTCACCTAGTGCAG” stands 8970 fluorescence intensity (a.u.); under “ATTGATTTGAATTCCAAATTTGTAATGATGTTGATCACCTCGGAGTCACCTAGTGCAG”, 39400 fluorescence intensity (a.u.).
Then “GCTCCTGATTTGCCTGATCAGATCAACAGATTAGCATGATCGGAGTCACCTAGTGCAG”, with 23600 fluorescence intensity (a.u.).
Then “CTTTGTAATTGGAGTCAATCAAATTGAATGATTTCCCTTTCGGAGTCACCTAGTGCAG”, with 58900 fluorescence intensity (a.u.).
For “GAGATTGATTGCATATCAGAAGTAAATGATTTCAACAGATCGGAGTCACCTAGTGCAG”, the binding signal is 54400 fluorescence intensity (a.u.).
On to “ACTGATAACTTCCAACTGATAATTGGAGAAGGAGGGTTTGCGGAGTCACCTAGTGCAG”, for which the binding signal was 12400 fluorescence intensity (a.u.).
For “GTCGATAAATTATTCGCGGCACAATTATTTGTGCCCCATTCGGAGTCACCTAGTGCAG”, the binding signal is 5580 fluorescence intensity (a.u.).
Then “TATTTTCAATTATAGGTCTAATTGTTTTATTTAGGTGATTCGGAGTCACCTAGTGCAG”, with 20500 fluorescence intensity (a.u.).
Then “ATATATATAATTAGGATTGTTATATGCATAGGTTTGCATTCGGAGTCACCTAGTGCAG”, with 18400 fluorescence intensity (a.u.); and “CATGTCTCAATAAATTGATCGTTGGCAAAATCGGTTAGTCCGGAGTCACCTAGTGCAG”, with 4980 fluorescence intensity (a.u.).
Under “CTGCCTGTAAATTTCTGTGATTTGATGTTTGCCTCTGTTGCGGAGTCACCTAGTGCAG” stands 11300 fluorescence intensity (a.u.).
Take “GTCACATCATTCTAATTTCAATTAAACTTCAAATTTTGGCCGGAGTCACCTAGTGCAG”: the binding signal was 12900 fluorescence intensity (a.u.).
Then “TATGATTATCACAAGTAATATATAAATTATTAGTCAAGTTCGGAGTCACCTAGTGCAG”, with 33600 fluorescence intensity (a.u.); and “TTGTAGATTTATACCTGTCCTAATCAGAGTATACTGTATTCGGAGTCACCTAGTGCAG”, with 3990 fluorescence intensity (a.u.); and “GGAAAATGCTCTAATGATTGTTATGGAGTTTATCTGTAATCGGAGTCACCTAGTGCAG”, with 5570 fluorescence intensity (a.u.).
For the sequence “GAAATAATTAATTAATTTAATTAATTGATTGACACAAGTACGGAGTCACCTAGTGCAG”, the binding signal is 65000 fluorescence intensity (a.u.).
Under “TGAAATTATTAGCAGGGTTTTAAATCTTCTGTTATAGCTGCGGAGTCACCTAGTGCAG” stands 4040 fluorescence intensity (a.u.).
Under “CAAAAGTGTTCAATCAAATATGAAAATGAGTATAATGCAACGGAGTCACCTAGTGCAG” stands 6990 fluorescence intensity (a.u.); under “TACTAATTTTGAATTTAGAGCTATTAACCAATAAATTGTTCGGAGTCACCTAGTGCAG”, 12200 fluorescence intensity (a.u.).
With “ATGGGAGGTGAGATTGGGATTGGGAAATAAATGAATGGCTCGGAGTCACCTAGTGCAG”, the binding signal is 5250 fluorescence intensity (a.u.).
Regarding “CATTTAATTCATTGTTATATATATATATATATAGACACACCGGAGTCACCTAGTGCAG”, the binding signal was 3920 fluorescence intensity (a.u.).
Then “CATTATTGATTGATTGATTCGCAGATTCGCCGCTGCCACCCGGAGTCACCTAGTGCAG”, with 57200 fluorescence intensity (a.u.); and “TTCTGATTAGTTACAACTTGAGTTCACTATTGTCATGATACGGAGTCACCTAGTGCAG”, with 37200 fluorescence intensity (a.u.); and “ATTACTATGATTACTATAATGTACCCTCAAAGCGTGTAGACGGAGTCACCTAGTGCAG”, with 7510 fluorescence intensity (a.u.).
Under “AATGTAATGTAACAAATTTGTCTAAAAGGATTGAACTTGGCGGAGTCACCTAGTGCAG” stands 12400 fluorescence intensity (a.u.).
“CCAAGATGAATTGGAACTTTGCACACCAACCAAATAGGGGCGGAGTCACCTAGTGCAG”: the binding signal was 3580 fluorescence intensity (a.u.).
Under “TAGCTTAGCTCGTATTCGTATAAAACGTAGTACAAGGTTCCGGAGTCACCTAGTGCAG” stands 61300 fluorescence intensity (a.u.).
Take “TTAATTGATCAATAATCACTGTTCCTTCTCAAGTAGTCAACGGAGTCACCTAGTGCAG”: the binding signal was 64600 fluorescence intensity (a.u.).
As for “TCTGATTGCAATCATTCTTGAATTCTGATACATATTGGATCGGAGTCACCTAGTGCAG”, the binding signal is 60300 fluorescence intensity (a.u.).
